# Results taken from the supplement of paper PMC8975748.
# Structures can show the parent of a compound that is named as a salt. ± gives the standard deviation of the averaged measurements.
# Columns and labels:
# [1] = test system: Saccharomyces cerevisiae BY4741 SeMeCo community; experiment: mean cell size (pixel area) (pixels); higher = larger cells; details: 10 µM; 24 h; SM minimal medium
# In short: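 Mean cell pixel area per well was determined by automated confocal microscopy with Harmony analysis of paraformaldehyde-fixed cells. The cells, a Saccharomyces cerevisiae BY4741 community of four plasmids that each complement one auxotrophy and carry a fluorescent marker, were incubated for 24 h with drug at a final 10 µM in SM medium in 384-well plates. Numbers are averaged over 3 replicates. Same SeMeCo high-content imaging drug screen: Selleck FDA-approved drugs at 10 µM, 24 h in SM medium, 384-well plates, 3 replicates.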
# [2] = test system: Saccharomyces cerevisiae BY4741 SeMeCo community; experiment: z-score of prototroph abundance vs DMSO median; higher = larger share of this subpopulation than in DMSO controls; details: 10 µM; 24 h; SM minimal medium; subpopulation (auxotrophy): Prototroph
# In short: (§1)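 Subpopulation abundance was reported as a z-score against the median of vehicle wells. The Saccharomyces cerevisiae BY4741 community, carrying four plasmids that each restored one auxotrophy and encoded a distinct fluorescent protein, was grown 24 h in minimal SM medium in 384-well plates holding library drugs at 10 µM final. Cells were paraformaldehyde-fixed and imaged by automated confocal microscopy, with single-auxotroph fluorescent strains used for thresholds and autofluorescence correction.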
# [3] = test system: Saccharomyces cerevisiae BY4741 SeMeCo community; experiment: z-score of subpopulation abundance vs DMSO median, subpopulation auxotrophic for M; higher = larger share of this subpopulation than in DMSO controls; details: 10 µM; 24 h; SM minimal medium; subpopulation (auxotrophy): M
# In short: as §1
# [4] = test system: Saccharomyces cerevisiae BY4741 SeMeCo community; experiment: z-score of subpopulation abundance vs DMSO median, subpopulation auxotrophic for L; higher = larger share of this subpopulation than in DMSO controls; details: 10 µM; 24 h; SM minimal medium; subpopulation (auxotrophy): L
# In short: as §1
# [5] = test system: Saccharomyces cerevisiae BY4741 SeMeCo community; experiment: z-score of subpopulation abundance vs DMSO median, subpopulation auxotrophic for H; higher = larger share of this subpopulation than in DMSO controls; details: 10 µM; 24 h; SM minimal medium; subpopulation (auxotrophy): H
# In short: as §1
# [6] = test system: Saccharomyces cerevisiae BY4741 SeMeCo community; experiment: z-score of subpopulation abundance vs DMSO median, subpopulation auxotrophic for LU; higher = larger share of this subpopulation than in DMSO controls; details: 10 µM; 24 h; SM minimal medium; subpopulation (auxotrophy): LU
# In short: as §1
# [7] = test system: Saccharomyces cerevisiae BY4741 SeMeCo community; experiment: z-score of subpopulation abundance vs DMSO median, subpopulation auxotrophic for LM; higher = larger share of this subpopulation than in DMSO controls; details: 10 µM; 24 h; SM minimal medium; subpopulation (auxotrophy): LM
# In short: as §1
# [8] = test system: Saccharomyces cerevisiae BY4741 SeMeCo community; experiment: z-score of subpopulation abundance vs DMSO median, subpopulation auxotrophic for HM; higher = larger share of this subpopulation than in DMSO controls; details: 10 µM; 24 h; SM minimal medium; subpopulation (auxotrophy): HM
# In short: as §1
# [9] = test system: Saccharomyces cerevisiae BY4741 SeMeCo community; experiment: z-score of subpopulation abundance vs DMSO median, subpopulation auxotrophic for HU; higher = larger share of this subpopulation than in DMSO controls; details: 10 µM; 24 h; SM minimal medium; subpopulation (auxotrophy): HU
# In short: as §1
# [10] = test system: Saccharomyces cerevisiae BY4741 SeMeCo community; experiment: z-score of subpopulation abundance vs DMSO median, subpopulation auxotrophic for UM; higher = larger share of this subpopulation than in DMSO controls; details: 10 µM; 24 h; SM minimal medium; subpopulation (auxotrophy): UM
# In short: as §1
# [11] = test system: Saccharomyces cerevisiae BY4741 SeMeCo community; experiment: z-score of subpopulation abundance vs DMSO median, subpopulation auxotrophic for HLM; higher = larger share of this subpopulation than in DMSO controls; details: 10 µM; 24 h; SM minimal medium; subpopulation (auxotrophy): HLM
# In short: as §1
# [12] = test system: Saccharomyces cerevisiae BY4741 SeMeCo community; experiment: z-score of subpopulation abundance vs DMSO median, subpopulation auxotrophic for HUM; higher = larger share of this subpopulation than in DMSO controls; details: 10 µM; 24 h; SM minimal medium; subpopulation (auxotrophy): HUM
# In short: as §1
# [13] = test system: Saccharomyces cerevisiae BY4741 SeMeCo community; experiment: z-score of subpopulation abundance vs DMSO median, subpopulation auxotrophic for LUM; higher = larger share of this subpopulation than in DMSO controls; details: 10 µM; 24 h; SM minimal medium; subpopulation (auxotrophy): LUM
# In short: as §1
# [14] = test system: Saccharomyces cerevisiae BY4741 SeMeCo community; experiment: z-score of subpopulation abundance vs DMSO median, subpopulation auxotrophic for HLUM; higher = larger share of this subpopulation than in DMSO controls; details: 10 µM; 24 h; SM minimal medium; subpopulation (auxotrophy): HLUM
# In short: as §1
# [15] = test system: Saccharomyces cerevisiae BY4741 SeMeCo community; experiment: z-score of subpopulation abundance vs DMSO median, subpopulation auxotrophic for U; higher = larger share of this subpopulation than in DMSO controls; details: 10 µM; 24 h; SM minimal medium; subpopulation (auxotrophy): U
# In short: as §1
# [16] = test system: Saccharomyces cerevisiae BY4741 SeMeCo community; experiment: z-score of subpopulation abundance vs DMSO median, subpopulation auxotrophic for HL; higher = larger share of this subpopulation than in DMSO controls; details: 10 µM; 24 h; SM minimal medium; subpopulation (auxotrophy): HL
# In short: as §1
# [17] = test system: Saccharomyces cerevisiae BY4741 SeMeCo community; experiment: z-score of subpopulation abundance vs DMSO median, subpopulation auxotrophic for HLU; higher = larger share of this subpopulation than in DMSO controls; details: 10 µM; 24 h; SM minimal medium; subpopulation (auxotrophy): HLU
# In short: as §1
SMILES,mean cell size [1],z-score of prototroph abundance [2],z-score of subpopulation abundance [3],z-score of subpopulation abundance [4],z-score of subpopulation abundance [5],z-score of subpopulation abundance [6],z-score of subpopulation abundance [7],z-score of subpopulation abundance [8],z-score of subpopulation abundance [9],z-score of subpopulation abundance [10],z-score of subpopulation abundance [11],z-score of subpopulation abundance [12],z-score of subpopulation abundance [13],z-score of subpopulation abundance [14],z-score of subpopulation abundance [15],z-score of subpopulation abundance [16],z-score of subpopulation abundance [17]
C[C@@H](O)[C@H]1C(=O)N2C(C(=O)O)=C(SCCNC=N)C[C@H]12 [Imipenem],12.26 ± 0.071,-0.79,0.92,-1.04,0.19,-0.16,0.19,0.44,-0.46,1.18,0.25,0.59,0.35,-0.14,,,
N[C@@H]1CCCCN(c2c(F)cc3c(=O)c(C(=O)O)cn(C4CC4)c3c2Cl)C1 [Besifloxacin HCl],,,,0.15,0.1,,0.38,,0.44,-0.28,0.44,-0.3,,0.22,0.87,-0.33,0.25
NC12CC3CC(CC(C3)C1)C2 [Amantadine],12 ± 0.17,,-0.63,0.99,0.12,0.79,0.28,-0.03,-0.15,0.12,-0.36,0.47,,-0.31,-0.38,-0.09,
COc1ccnc(C[S+]([O-])c2nc3cc(-n4cccc4)ccc3[nH]2)c1C (configuration not stated) [Ilaprazole],12.6 ± 0.45,-0.51,,,4.64,,0.85,,-0.45,,1.1,-1.45,-0.52,0.68,-1.42,3.84,0.92
CCN1CCN(c2cc3c(cc2F)c(=O)c(C(=O)O)cn3C2CC2)CC1 [Enrofloxacin],12.04 ± 0.1,0.16,0.24,-0.5,-0.13,-0.21,0.01,-0.25,0.07,0,0.21,0.02,-0.06,-0.35,0.01,,
"CO[C@H]1C[C@@H]2CC[C@@H](C)[C@@](O)(O2)C(=O)C(=O)N2CCCC[C@H]2C(=O)O[C@H]([C@H](C)C[C@@H]2CC[C@@H](OP(C)(C)=O)[C@H](OC)C2)CC(=O)[C@H](C)/C=C(\C)[C@@H](O)[C@@H](OC)C(=O)[C@H](C)C[C@H](C)/C=C/C=C/C=C/1C [Ridaforolimus (Deforolimus, MK-8669)]",,-18.3,,-0.55,15.9,,,,,12.7,16.1,29.1,11,21.4,3.51,13.8,23.1
CCCCOc1ccc(CC(=O)NO)cc1 [Bufexamac],12.53 ± 0.12,1.23,,,-0.53,,-1.36,-0.9,0.4,-0.32,-1.19,-1.13,-0.9,-1.25,0.85,-0.85,-0.71
CC(C)c1nc(N(C)S(C)(=O)=O)nc(-c2ccc(F)cc2)c1/C=C/[C@@H](O)C[C@@H](O)CC(=O)O [Rosuvastatin],11.22 ± 0.092,-2.69,-1.77,2.53,4.84,1.31,0,2.17,1.77,,3.7,2.38,1.84,2.76,-1.39,5.32,
Oc1c(I)cc(I)c2cccnc12 [Diiodohydroxyquinoline],12.1 ± 0.48,,-0.3,0.99,,3.93,0.38,2.21,2.97,0.65,2.46,1.2,2.87,1.67,2.25,2.9,
CC(=O)NC[C@H]1CN(c2ccc(N3CCOCC3)c(F)c2)C(=O)O1 [Linezolid],,,-0.22,-0.63,,0.78,0.19,-0.27,-0.11,0.29,-0.75,0.01,-0.15,-0.36,1.39,,
Oc1c(I)cc(Cl)c2cccnc12 [Clioquinol],13.1 ± 0.49,-17.7,-0.87,-0.06,9.23,10.4,,,16,6.49,119,,,22.7,-1.64,9.34,
Cn1c(=O)c2c(ncn2CC(O)CO)n(C)c1=O (configuration not stated) [Dyphylline],,1.12,-1.07,-0.69,-0.64,-0.11,-0.74,,-0.83,-0.61,-0.91,-1.32,-1.44,-0.64,,-0.71,
Cc1ccc(S(=O)(=O)NC(=O)NN2CC3CCCC3C2)cc1 (configuration not stated) [Gliclazide],12.6 ± 0.2,0.12,0.04,-0.2,-0.29,-0.08,-0.15,0.02,,0.59,-0.16,-0.04,-0.57,-0.17,,0.12,
CC1=Nc2ccc(Cl)cc2S(=O)(=O)N1 [Diazoxide],12.4 ± 0.1,,-0.76,-0.67,-0.86,-0.67,,-0.62,-0.17,-0.03,-1.55,,-0.9,-1.32,0.16,-0.72,
CC[C@H]1OC(=O)[C@H](C)[C@@H](O[C@H]2C[C@@](C)(OC)[C@@H](O)[C@H](C)O2)[C@H](C)[C@@H](O[C@@H]2O[C@H](C)C[C@H](N(C)C)[C@H]2O)[C@](C)(O)C[C@@H](C)C(=O)[C@H](C)[C@@H](O)[C@]1(C)O [Erythromycin],12.3 ± 0.15,-0.5,0.24,1.96,1,0.03,1.38,0.91,,-0.8,0.66,-0.16,1.19,0.28,-1.28,2.42,
CN(C)CCC[C@@]1(c2ccc(F)cc2)OCc2cc(C#N)ccc21 [Escitalopram Oxalate],12.4 ± 0.18,1.15,0.05,0.5,-0.42,-0.08,0.48,-0.98,,-0.53,-0.63,-0.36,,0.18,,-0.1,
